PubChem BioAssay (Tox21)
Inconclusive results are not listed. Where a call stands in place of a potency, no number is given. The source made the active and inactive calls. Calls come from the whole dose curve; as a rule, active = well fitted curve in the direction sought with a large enough effect in the repeat runs; inconclusive = weak or mixed curves; inactive = no such curve, though single readings can be large; an effect the other way counts as inactive or inconclusive.

biological target: Androgen receptor (Homo sapiens) (UniProt P10275); assay: qHTS assay to identify small molecule agonists of the androgen receptor (AR) signaling pathway using the MDA cell line (AID 743040; note: nearly all actives have a fitted effect of over 20% in size); conditions: MDA-kb2 AR-luc cells, MMTV luciferase, 16 h; series mostly up to 70.3 µM
Sequence (P10275 whole entry, looked up): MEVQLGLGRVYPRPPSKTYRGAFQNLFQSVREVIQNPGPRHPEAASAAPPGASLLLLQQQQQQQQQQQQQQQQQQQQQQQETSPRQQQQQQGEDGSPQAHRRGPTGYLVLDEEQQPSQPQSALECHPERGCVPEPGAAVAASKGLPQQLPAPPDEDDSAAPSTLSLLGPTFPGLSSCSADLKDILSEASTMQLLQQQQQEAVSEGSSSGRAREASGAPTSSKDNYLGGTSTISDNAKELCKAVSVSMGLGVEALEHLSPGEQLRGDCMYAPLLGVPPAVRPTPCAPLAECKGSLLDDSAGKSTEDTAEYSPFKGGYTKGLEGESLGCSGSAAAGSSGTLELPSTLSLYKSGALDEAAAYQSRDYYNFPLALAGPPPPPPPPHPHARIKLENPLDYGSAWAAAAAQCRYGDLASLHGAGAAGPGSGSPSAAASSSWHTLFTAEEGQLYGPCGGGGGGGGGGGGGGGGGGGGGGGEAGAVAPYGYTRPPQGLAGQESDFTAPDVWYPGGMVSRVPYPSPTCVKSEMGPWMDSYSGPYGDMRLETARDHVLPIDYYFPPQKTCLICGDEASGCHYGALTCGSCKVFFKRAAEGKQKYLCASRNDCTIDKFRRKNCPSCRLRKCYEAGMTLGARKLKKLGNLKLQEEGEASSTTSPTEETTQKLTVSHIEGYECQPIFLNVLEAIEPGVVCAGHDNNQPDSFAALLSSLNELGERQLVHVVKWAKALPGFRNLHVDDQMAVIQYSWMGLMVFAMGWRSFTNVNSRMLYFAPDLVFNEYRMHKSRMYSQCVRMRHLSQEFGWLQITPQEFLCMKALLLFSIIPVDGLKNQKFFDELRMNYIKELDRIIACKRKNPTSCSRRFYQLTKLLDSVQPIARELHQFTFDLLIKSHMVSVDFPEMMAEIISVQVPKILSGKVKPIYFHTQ
Method in brief: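 Luciferase read-out, ONE-Glo, 30 min RT. Cells: MDA-kb2 AR-luc, MMTV promoter with AR and GR response elements. Compound exposure 16 h, 37C, 0% CO2, after 5 h pre-incubation. qHTS agonist mode.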

Structure (SMILES) | outcome
CC[C@H](N)c1ccccc1 | inactive
CCNc1nc(Cl)nc(NC(C)(C)C)n1 | inactive
CCCOc1nn(C(=O)NS(=O)(=O)c2ccccc2C(=O)OC)c(=O)n1C | inactive
CCN[C@@H](C)Cc1ccccc1 | inactive
CCOC(=O)CC(SP(=S)(OC)OC)C(=O)OCC (stereo unspecified) | inactive
CCN(CC)C1CCCCC1 | inactive
O=S1(=O)OCCO1 | inactive
CCOP(=S)(OCC)SCCl | inactive
CCC1(c2ccccc2)C(=O)N(COC)C(=O)N(COC)C1=O | inactive
CCOC1Oc2ccc(OS(C)(=O)=O)cc2C1(C)C (stereo unspecified) | inactive
Clc1ccc(C(Cl)(Cl)Cl)cn1 | inactive

tested on: not listed separately; assay: qHTS assay to identify small molecule antagonists of the androgen receptor (AR) signaling pathway using the MDA cell line - cell viability counter screen (AID 743041; note: nearly all actives have a fitted effect of over 45% in size); conditions: MDA-kb2 viability, CellTiter-Fluor, 16 h, cells co-treated with R1881 androgen agonist; series mostly up to 70.3 µM
Method in brief: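 Cytotoxicity counter screen: MDA-kb2 AR-luc cells, compound + R1881, 16 h, 37C, 0% CO2; CellTiter-Fluor added at 15.5 h, fluorescence read after 30 min.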

Structure (SMILES) | Potency
CC[C@H](N)c1ccccc1 | inactive
COC(=O)[C@@H](N)CCCN/C(N)=N/[N+](=O)[O-] | inactive
CCOC(=O)c1ncn2c1CN(C)C(=O)c1c(I)cccc1-2 | inactive
CCN[C@@H](C)Cc1cccc(C(F)(F)F)c1 | inactive
BrCCc1ccccc1 | inactive
CCC(=O)OC1(c2ccccc2)CCN(C)CC1 | inactive
C[C@@H](N)[C@@H](O)c1ccccc1 | inactive
CCNc1nc(Cl)nc(NC(C)(C)C)n1 | inactive
CCOC(=O)N(C)N=O | inactive
OCC(Cl)CCl (stereo unspecified) | inactive
CCCOc1nn(C(=O)NS(=O)(=O)c2ccccc2C(=O)OC)c(=O)n1C | inactive
CCN[C@@H](C)Cc1ccccc1 | inactive
ClCCCCCCCl | inactive
CCOC(=O)CC(SP(=S)(OC)OC)C(=O)OCC (stereo unspecified) | inactive
C=C(C)[C@H]1CN[C@H](C(=O)O)[C@H]1CC(=O)O | inactive
CC(C)(C)C(=O)Cl | inactive
CCCCOC(C)=O | inactive
CNC(=O)Oc1cc(C)c(N(C)C)c(C)c1 | inactive
O=S1(=O)OCCO1 | inactive
COc1ccccc1OC | inactive
CCOP(=S)(OCC)Oc1ccc(Cl)cc1Cl | inactive
CCC1(c2ccccc2)C(=O)N(COC)C(=O)N(COC)C1=O | inactive
O=P(O)(O)c1ccccc1 | inactive
CCCCS(=O)(=O)Cl | inactive
CC[C@H](O)C(C[C@H](C)N(C)C)(c1ccccc1)c1ccccc1 | inactive
Clc1ccc(C(Cl)(Cl)Cl)cn1 | inactive
O=C(Cl)c1ccccc1 | inactive
BrCC1CO1 (stereo unspecified) | inactive
NCCOS(=O)(=O)O | inactive
CN=CNc1ccc(C)cc1C | inactive

tested on: not listed separately; assay: qHTS assay to identify small molecule antagonists of the thyroid receptor (TR) signaling pathway - cell viability counter screen (AID 743064); conditions: GH3.TRE-Luc viability, CellTiter-Fluor, 24 h; series mostly up to 70.3 µM; note: nearly all actives have a fitted effect of over 50% in size
Method in brief: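 GH3.TRE-Luc cells, 4 h pre-plating; cpd + T3 1 nM final; 37 °C 23.5 h; CellTiter-Fluor 30 min; fluorescence read.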

Structure (SMILES) | Potency
ClCCCCl | inactive
CC[C@H](N)c1ccccc1 | inactive
COC(=O)[C@@H](N)CCCN/C(N)=N/[N+](=O)[O-] | inactive
CCOC(=O)c1ncn2c1CN(C)C(=O)c1c(I)cccc1-2 | inactive
CCN[C@@H](C)Cc1cccc(C(F)(F)F)c1 | inactive
CCN(CC)CCOC(=O)C(O)(c1ccccc1)c1ccccc1 | inactive
BrCCc1ccccc1 | inactive
C[C@@H](N)[C@@H](O)c1ccccc1 | inactive
CCNc1nc(NCC)nc(SC)n1 | inactive
CCOC(=O)N(C)N=O | inactive
OCC(Cl)CCl (stereo unspecified) | inactive
CCCOc1nn(C(=O)NS(=O)(=O)c2ccccc2C(=O)OC)c(=O)n1C | inactive
CCN[C@@H](C)Cc1ccccc1 | inactive
ClCCCCCCCl | inactive
CCOC(=O)CC(SP(=S)(OC)OC)C(=O)OCC (stereo unspecified) | inactive
